Assay results taken from PubChem BioAssay (NCI).
About 79,000 compounds went through this panel and 15% of them were active in at least one assay; those are over-represented in the sample as a whole. A number with no mark means an inactive call. Calls of active or inactive are those of the source. Rule as the data show it: active = growth inhibition above about 70%; inactive = the rest.

Experiments:
[1] = NCI Yeast Anticancer Drug Screen. Data for the rad52 strain (AID 147);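 also: 0% = growth of vehicle-treated control cultures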; conditions: S. cerevisiae rad52 mutant growth inhibition, active compounds read high
Summary of the method: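 Yeast strain carrying a DNA damage repair alteration was exposed to test compounds. Growth inhibition was measured relative to vehicle-treated controls.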

[2] = NCI Yeast Anticancer Drug Screen. Data for the rad50EPP+ strain (AID 151);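 also: 0% = growth of vehicle-treated control cultures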; conditions: S. cerevisiae rad50 mutant strain, active compounds read high
Summary of the method: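 Yeast strain carrying rad50 alteration (rad50EPP+) exposed to compounds; growth inhibition measured relative to vehicle-treated controls.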

[3] = NCI Yeast Anticancer Drug Screen. Data for the mgt1 strain (AID 153); conditions: S. cerevisiae mgt1 mutant growth inhibition, active compounds read high
Summary of the method: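 Yeast mgt1 strain (DNA repair/cell-cycle alteration panel) exposed to compounds; growth inhibition measured relative to vehicle-treated controls.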

[4] = NCI Yeast Anticancer Drug Screen. Data for the rad50 strain (AID 155);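 also: 0% = growth of vehicle-only cultures of the same strain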; conditions: S. cerevisiae rad50 strain growth inhibition, active compounds read high
Summary of the method: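 DNA repair mutant yeast, compound exposure, growth read-out; inhibition is taken relative to vehicle.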

[5] = NCI Yeast Anticancer Drug Screen. Data for the mec2-1 strain (AID 157); conditions: S. cerevisiae mec2-1 strain, active compounds read high
Summary of the method: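 mec2-1 yeast strain, carrying an alteration in DNA damage repair or cell cycle control, was exposed to compounds; growth inhibition was measured relative to vehicle-treated controls.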

[6] = NCI Yeast Anticancer Drug Screen. Data for the rad14 strain (AID 159);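 also: 0% = growth of vehicle-treated control cultures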; conditions: S. cerevisiae rad14 strain growth inhibition, active compounds read high
Summary of the method: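 DNA repair-defective yeast, compound-exposed; % growth inhibition derived by comparison with vehicle-treated controls.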

[7] = NCI Yeast Anticancer Drug Screen. Data for the sgs1 mgt1 strain (AID 161);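 also: 0% = growth of cultures given vehicle only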; conditions: S. cerevisiae sgs1 mgt1 strain, active compounds read high
Summary of the method: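 This yeast growth screen uses a strain with defined DNA-repair lesions; compound-treated growth is compared with vehicle-treated growth.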

[8] = NCI Yeast Anticancer Drug Screen. Data for the CLN2oe strain (AID 163);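 also: 0% = growth of vehicle-only control cultures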; conditions: S. cerevisiae CLN2oe strain, active compounds read high
Summary of the method: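 Yeast cells carrying a defined cell-cycle control alteration were exposed to test compounds. Growth inhibition was scored against vehicle-treated control cultures.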

[9] = NCI Yeast Anticancer Drug Screen. Data for the cln2 rad14 strain (AID 165);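 also: 0% = growth equal to vehicle treated cultures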; conditions: S. cerevisiae cln2 rad14 strain, active compounds read high
Summary of the method: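 Yeast carrying cln2 and rad14 alterations (cell cycle control and DNA damage repair) were exposed to compounds. Growth inhibition was measured against vehicle-treated controls.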

[10] = NCI Yeast Anticancer Drug Screen. Data for the bub3 strain (AID 167); conditions: S. cerevisiae bub3 mutant strain, active compounds read high
Summary of the method: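 In this screen, a yeast mutant lacking normal mitotic checkpoint function is challenged with compound. Relative growth versus vehicle gives the inhibition value.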

[11] = NCI Yeast Anticancer Drug Screen. Data for the wt2 strain (AID 169);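 also: 0% = growth of vehicle-treated yeast cultures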; conditions: S. cerevisiae wt2 strain growth inhibition, active compounds read high
Summary of the method: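 Yeast cells were exposed to test compounds, and growth inhibition was measured relative to vehicle-treated controls.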

[12] = NCI Yeast Anticancer Drug Screen. Data for the mlh1 strain (AID 171);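 also: 0% = growth of vehicle-treated control cultures of the same strain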; conditions: S. cerevisiae mlh1 strain growth inhibition, active compounds read high
Summary of the method: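 Yeast carrying a defined genetic alteration in DNA damage repair or cell cycle control were exposed to test compounds. Growth inhibition was measured relative to vehicle-treated controls.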

[13] = NCI Yeast Anticancer Drug Screen. Data for the sgs1 strain (AID 173);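 also: 0% = growth of vehicle-only control cultures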; conditions: S. cerevisiae sgs1 mutant, active compounds read high
Summary of the method: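 Yeast mutant strains carrying defined defects in DNA damage repair or cell cycle control were exposed to test compounds. Growth inhibition was scored against vehicle-treated controls.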

[14] = NCI Yeast Anticancer Drug Screen. Data for the mlh1 rad18 strain (AID 175); conditions: S. cerevisiae mlh1 rad18 strain growth inhibition, active compounds read high
Summary of the method: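 Growth inhibition of the yeast strain was measured after compound exposure and expressed relative to vehicle-treated controls. The strain carries defined defects in DNA damage repair.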

[15] = NCI Yeast Anticancer Drug Screen. Data for the rad18 strain (AID 177); conditions: S. cerevisiae rad18 mutant growth inhibition, active compounds read high
Summary of the method: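 Yeast carrying a defined DNA damage repair alteration were exposed to compounds. Growth inhibition was expressed relative to vehicle-treated controls.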

[16] = at 5.0 µM (retest, dose inferred, filed as 0.5)
[17] = at 50.0 µM (retest, dose inferred, filed as 5.0)

With `O=C1c2ccccc2N2OC3(N4CCCC4)CCCCC3C12c1ccccc1` (stereo not drawn) the growth inhibition ([1]; at 1.2 µM) was -4%, the growth inhibition ([1]; at 3.7 µM) was 1% and the growth inhibition ([1]; at 11.0 µM) was 10%. The growth inhibition ([1]; at 33.0 µM) was 17%, the growth inhibition ([1]; at 100.0 µM) was 98% (active) and the growth inhibition ([2]; at 1.2 µM) was -33%. The growth inhibition ([2]; at 3.7 µM) was -38%, the growth inhibition ([2]; at 11.0 µM) was -28% and the growth inhibition ([2]; at 33.0 µM) was 35%. For the same compound, the growth inhibition ([2]; at 100.0 µM) was 99% (active), the growth inhibition ([3]; at 1.2 µM) was -18% and the growth inhibition ([3]; at 3.7 µM) was -7%. The growth inhibition ([3]; at 11.0 µM) was -24%, the growth inhibition ([3]; at 33.0 µM) was -13% and the growth inhibition ([3]; at 100.0 µM) was 98% (active). For the same compound, the growth inhibition ([4]; at 1.2 µM) was 5%, the growth inhibition ([4]; at 3.7 µM) was -5% and the growth inhibition [4, 16] was -35%. For the same compound, the growth inhibition ([4]; at 11.0 µM) was 7%, the growth inhibition ([4]; at 33.0 µM) was 19% and the growth inhibition [4, 17] was -14%. For the same compound, the growth inhibition ([4]; at 50.0 µM) was 84.6% (active), the growth inhibition ([4]; at 100.0 µM) was 97% (active) and the growth inhibition ([5]; at 1.2 µM) was -19%. It also gave a growth inhibition ([5]; at 3.7 µM) of -7%, a growth inhibition [5, 16] of 1% and a growth inhibition ([5]; at 11.0 µM) of -25%. For the same compound, the growth inhibition ([5]; at 33.0 µM) was -1%, the growth inhibition [5, 17] was 23% and the growth inhibition ([5]; at 50.0 µM) was 24.9%. For the same compound, the growth inhibition ([5]; at 100.0 µM) was 98% (active), the growth inhibition ([6]; at 1.2 µM) was -23% and the growth inhibition ([6]; at 3.7 µM) was -20%. For the same compound, the growth inhibition ([6]; at 11.0 µM) was -27%, the growth inhibition ([6]; at 33.0 µM) was -17% and the growth inhibition ([6]; at 100.0 µM) was 98% (active). For the same compound, the growth inhibition [7, 16] was -9%, the growth inhibition [7, 17] was -18% and the growth inhibition ([7]; at 50.0 µM) was 74.7% (active). It also gave a growth inhibition ([8]; at 1.2 µM) of -9%, a growth inhibition ([8]; at 3.7 µM) of -12% and a growth inhibition ([8]; at 11.0 µM) of -10%. For the same compound, the growth inhibition ([8]; at 33.0 µM) was 4%, the growth inhibition ([8]; at 100.0 µM) was 98% (active) and the growth inhibition [9, 16] was 16%. For the same compound, the growth inhibition [9, 17] was 33%, the growth inhibition ([9]; at 50.0 µM) was 1.8% and the growth inhibition ([10]; at 1.2 µM) was -19%. It also gave a growth inhibition ([10]; at 3.7 µM) of -13%, a growth inhibition [10, 16] of -6% and a growth inhibition ([10]; at 11.0 µM) of -2%. For the same compound, the growth inhibition ([10]; at 33.0 µM) was 40%, the growth inhibition [10, 17] was 92% (active) and the growth inhibition ([10]; at 50.0 µM) was 79.7% (active). For the same compound, the growth inhibition ([10]; at 100.0 µM) was 98% (active), the growth inhibition ([11]; at 1.2 µM) was -18% and the growth inhibition ([11]; at 3.7 µM) was -17%. For the same compound, the growth inhibition ([11]; at 11.0 µM) was -14%, the growth inhibition ([11]; at 33.0 µM) was -8% and the growth inhibition ([11]; at 100.0 µM) was 88% (active). For the same compound, the growth inhibition ([12]; at 1.2 µM) was -46%, the growth inhibition ([12]; at 3.7 µM) was -44% and the growth inhibition ([12]; at 11.0 µM) was -41%. For the same compound, the growth inhibition ([12]; at 33.0 µM) was -10%, the growth inhibition ([12]; at 100.0 µM) was 98% (active) and the growth inhibition ([13]; at 1.2 µM) was -1%. For the same compound, the growth inhibition ([13]; at 3.7 µM) was 5%, the growth inhibition ([13]; at 11.0 µM) was 7% and the growth inhibition ([13]; at 33.0 µM) was 61%. For the same compound, the growth inhibition ([13]; at 100.0 µM) was 98% (active), the growth inhibition [14, 16] was -33% and the growth inhibition [14, 17] was 35%. The growth inhibition ([14]; at 50.0 µM) was 18.8%, the growth inhibition ([15]; at 1.2 µM) was -9% and the growth inhibition ([15]; at 3.7 µM) was -7%. The growth inhibition ([15]; at 11.0 µM) was -7%, the growth inhibition ([15]; at 33.0 µM) was 15% and the growth inhibition ([15]; at 100.0 µM) was 98% (active).
